Data from PubChem BioAssay (Tox21).
“And” between values parts separate entries of the source, which are not always exact repeats. Identical values can stand only once. Results filed as inconclusive are left out. A structure can be active in one record and inactive in another. The source made the active and inactive calls. Unless noted, calls come from the whole dose curve; as a rule, active = well fitted curve in the direction sought with a large enough effect in the repeat runs; inconclusive = weak or mixed curves; inactive = no such curve, though single readings can be large; an effect the other way counts as inactive or inconclusive. Non-standard residues stand in square brackets, D forms with d. Residues, ends and D or L forms follow the SMILES beside them. Orn = NCCC[C@H](N)C(=O)O

Assays:
[1] = qHTS assay for small molecule agonists of the p53 signaling pathway (AID 651631; calls by dose curve; note: nearly all actives have a fitted effect of over 15% in size; note: potency is the fitted concentration of half-maximal effect)
Summary of the method: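 HCT-116 cells carrying a stable p53 response element–beta-lactamase reporter were plated, rested 5 h at 37 °C, then exposed to compound in DMSO for 16 h at 37 °C; reporter activity was read as FRET substrate fluorescence after 2 h at room temperature.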

[2] = qHTS assay for small molecules that induce genotoxicity in human embryonic kidney cells expressing luciferase-tagged ATAD5 (AID 651632); note: nearly all actives have a fitted effect of over 15% in size; note: potency is the fitted concentration of half-maximal effect
Summary of the method: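 Test compounds were delivered by pin tool onto HEK293T reporter cells (2,000/well) expressing ATAD5 fused to luciferase. After 16 hr at 37C, 5% CO2, Amplite was added for 30 min at room temperature and luminescence was measured.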

[3] = qHTS assay for small molecule disruptors of the mitochondrial membrane potential - cell viability (AID 720634; calls by dose curve; note: nearly all actives have a fitted effect of over 20% in size; note: potency is the fitted concentration of half-maximal effect)
Summary of the method: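 Same-well counter-screen: following the MMP dye addition, CellTiter-Glo was added to 1 hr compound-treated HepG2 cells and luminescence read after 30 min at room temperature.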

[4] = qHTS assay for small molecule disruptors of the mitochondrial membrane potential (AID 720635); note: potency is the fitted concentration of half-maximal effect
Summary of the method: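 Mitochondrial membrane potential tracked with Mito-MPS dye, red aggregates (ex 540/em 590 nm) against green monomers (ex 490/em 535 nm). Compound treatment 1 hr at 37C, dye 30 min in HepG2.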

[5] = qHTS assay to test for compound auto fluorescence at 590 nm (red) in HepG2 cells (AID 720674)
Summary of the method: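 We screened compounds on adherent HepG2 cells, incubating them for an hour at 37 C in 5% CO2 before reading emission at 590 nm under 540 nm excitation; values reflect equivalence to Rose Bengal sodium fluorescence.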

[6] = qHTS assay to test for compound auto fluorescence at 535 nm (green) in HepG2 cells (AID 720675)
[7] = qHTS assay to test for compound auto fluorescence at 460 nm (blue) in HEK293 cells (AID 720678)
Summary of the method: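 Triamterene serves as the blue fluorophore standard. Compound signal at 405/460 nm is read in HEK293 wells (2,000 cells, 10% dialyzed FBS) after overnight treatment at 37C.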

[8] = qHTS assay to test for compound auto fluorescence at 590 nm (red) in HEK293 cells (AID 720679)
Summary of the method: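 We plated HEK293 cells in 10% dialyzed FBS medium, let them adhere for 4-5 hr, then added 23 nL compound. Overnight at 37C and 5% CO2 preceded fluorescence measurement at 540/590nm.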

[9] = qHTS assay for small molecules that induce genotoxicity in human embryonic kidney cells expressing luciferase-tagged ATAD5 - cell viability (AID 651634; calls by dose curve; note: nearly all actives have a fitted effect of over 25% in size; note: potency is the fitted concentration of half-maximal effect)
Summary of the method: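 Quantitative high-throughput format. HEK293T cells expressing ATAD5 fused to luciferase were plated at 2,000 cells/well and treated 15.5 hr with compound versus DMSO. Viability was determined by fluorescent live-cell protease substrate, 30 min at 37C.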

[10] = qHTS assay for small molecule agonists of the p53 signaling pathway - cell viability (AID 651633; calls by dose curve; note: nearly all actives have a fitted effect of over 30% in size; note: potency is the fitted concentration of half-maximal effect)
Summary of the method: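 Viability counter-read: CellTiter-Glo luminescence (30 min, room temperature) in the same p53RE-bla plates. These plates had been exposed to compounds for 16 h at 37 C.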

Measured: Potency

O=C(O)[C@@H]1C[C@H](CP(=O)(O)O)CCN1
not listed: [9] | [10]
inactive: all other assays above

CCCCCCCCCC(=O)NO
not listed: [10]
inactive: all other assays above

CC(=O)O[C@H]1C[C@@H]2CC[C@@H]3[C@H](CC[C@@]4(C)[C@H]3C[C@H]([N+]3(C)CCCCC3)[C@@H]4OC(C)=O)[C@@]2(C)C[C@@H]1[N+]1(C)CCCCC1
not listed: [4] | [9]
inactive: all other assays above

COc1cc2c(cc1O)CCN[C@]21CS[C@@H]2c3c(OC(C)=O)c(C)c4c(c3[C@H](COC1=O)N1[C@@H]2[C@H]2c3c(cc(C)c(OC)c3O)C[C@@H]([C@@H]1O)N2C)OCO4
active: [1] 8.4 nM and 12.2 nM | [9] 42.2 nM
inactive: [7] | [8]
inactive and 243 nM (active): [2]

CC[C@H]1OC(=O)C[C@@H](O)[C@H](C)[C@@H](O[C@@H]2O[C@H](C)[C@@H](O[C@H]3C[C@@](C)(O)[C@@H](O)[C@H](C)O3)[C@H](N(C)C)[C@H]2O)[C@@H](CC=O)C[C@@H](C)C(=O)/C=C/C(C)=C/[C@@H]1CO[C@@H]1O[C@H](C)[C@@H](O)[C@@H](OC)[C@H]1OC
not listed: [3] | [5] | [10]
inactive: all other assays above

S=C1NC=NC2N=CNC12 (stereo not given)
active: [1] 3.44 µM | [10] 0.545 µM | [4] 4.86 µM
not listed: [3] | [9]
inactive: all other assays above

C[C@H](O)CN(C)C
not listed: [10]
inactive: all other assays above

C[C@H](Cc1ccc(O)c(O)c1)[C@@H](C)Cc1ccc(O)c(O)c1
active: [4] 13.3 µM
not listed: [6] | [10]
inactive: all other assays above

C=C(Nc1ccc(OCC)cc1)Nc1ccc(OCC)cc1
not listed: [4] | [9]
inactive: all other assays above

N=C(N)c1ccc(/C=C/c2ccc(C(=N)N)cc2O)cc1
active: [4] 1.97 µM
not listed: [3] | [5] | [9]
inactive: all other assays above

COC(=O)C[C@](O)(CCCC(C)(C)O)C(=O)O[C@@H]1C(OC)=CC23CCCN2CCc2cc4c(cc2[C@H]13)OCO4 (stereo not given in full)
inactive: [2] | [5] | [6] | [7] | [8]
active: [1] 0.0335 µM | [9] 26.6 nM and 23.7 nM

Cc1cc(CC(C)CC(C)(C)C)n(O)c(=O)c1 (stereo not given) (tested in a mixture with another compound)
active: [1] 9.44 µM | [2] 13.3 µM | [4] 3.35 µM
not listed: [10]
inactive: all other assays above

O=C1CCC/C=C\CCCCCCCCCC1
active: [4] 68.6 µM
not listed: [6] | [10]
inactive: all other assays above

CC1CCCCN1CCCOC(=O)c1ccccc1 (stereo not given)
not listed: [6] | [9]
inactive: all other assays above

O=P(O)(O)C(O)(Cn1ccnc1)P(=O)(O)O
not listed: [5] | [9]
inactive: all other assays above

C/C=C/C1=C(C(=O)O)N2C(=O)[C@@H](NC(=O)[C@H](N)c3ccc(O)cc3)[C@H]2SC1
not listed: [7] | [10]
inactive: all other assays above

O=P(O)(O)CP(=O)(O)O
not listed: [3] | [10]
inactive: all other assays above

c1ccc(-c2ccc(C(c3ccccc3)n3ccnc3)cc2)cc1 (stereo not given)
active: [1] 29.8 µM
not listed: [4] | [10]
inactive: all other assays above

CCCOC(=O)c1ccc(O)cc1
inactive: [1] | [2] | [9] | [6] | [7] | [8]

N=C(N)n1cccn1
not listed: [10]
inactive: all other assays above

C[N+]1(CCCCC[N+]2(C)CCCC2)CCCC1
not listed: [6] | [10]
inactive: all other assays above

CSCCC(N)C(=O)O (stereo not given)
not listed: [10]
inactive: all other assays above

CO[C@H](C(=O)[C@@H](O)[C@@H](C)O)C1Cc2cc3cc(O[C@H]4C[C@@H](O[C@H]5C[C@@H](O)[C@H](O)[C@@H](C)O5)[C@@H](O)[C@@H](C)O4)c(C)c(O)c3c(O)c2C(=O)[C@H]1O[C@H]1C[C@@H](O[C@H]2C[C@@H](O[C@H]3C[C@](C)(O)[C@H](O)[C@@H](C)O3)[C@H](O)[C@@H](C)O2)[C@H](O)[C@@H](C)O1 (stereo not given in full)
active: [1] 42.2 nM and 53.1 nM | [4] 27.8 µM
not listed: [6] | [10]
inactive: all other assays above

COc1c(O)cc2c(c1O)[C@@H]1O[C@H](CO)[C@@H](O)[C@H](O)[C@H]1OC2=O
not listed: [9] | [10]
inactive: all other assays above

NCCCC[C@H](NC(=O)[C@@H]1CCCN1C(=O)[C@@H]1CSSC[C@H](N)C(=O)N[C@@H](Cc2ccc(O)cc2)C(=O)N[C@@H](Cc2ccccc2)C(=O)N[C@@H](CCC(N)=O)C(=O)N[C@@H](CC(N)=O)C(=O)N1)C(=O)NCC(N)=O
not listed: [10]
inactive: all other assays above

C=C1[C@@H]2CC[C@@H](C2)C1(C)C
not listed: [5] | [9]
inactive: all other assays above

N[C@H](C(=O)O)[C@@H]1CC(Cl)=NO1
active: [1] 2.98 µM | [10] 13.3 µM
not listed: [2]
inactive: all other assays above

COC1[C@@H](O[C@@H]2O[C@H](C)[C@@H](O[C@H]3C[C@@](C)(O)[C@H](OC(=O)CC(C)C)[C@H](C)O3)[C@H](N(C)C)[C@H]2O)[C@@H](CC=O)C[C@@H](C)[C@@H](O)/C=C/C=C/C[C@@H](C)OC(=O)C[C@H]1OC(C)=O (stereo not given in full)
not listed: [2]
inactive: all other assays above

CC(C)C[C@@H]1NC(=O)[C@H](CCCN)NC(=O)[C@H](C(C)C)NC(=O)[C@@H]2CCCN2C(=O)[C@@H](Cc2ccccc2)NC(=O)[C@H](CC(C)C)NC(=O)[C@H](CCCN)NC(=O)[C@H](C(C)C)NC(=O)[C@@H]2CCCN2C(=O)[C@@H](Cc2ccccc2)NC1=O (cyclo(V[Orn]L[dF]PV[Orn]L[dF]P))
active: [1] 1.88 µM | [9] 2980 nM | [3] 13.3 µM | [4] 0.237 µM
inactive: [5] | [6] | [7] | [8]

CCc1cn([C@H]2C[C@H](O)[C@@H](CO)O2)c(=O)[nH]c1=O
not listed: [2] | [6]
inactive: all other assays above

O=C(O)[C@H]1CN(C/C=C/P(=O)(O)O)CCN1
not listed: [2]
inactive: all other assays above

N#Cc1c(N(CC(=O)O)CC(=O)O)sc(C(=O)O)c1CC(=O)O
not listed: [2]
inactive: all other assays above

NC(=O)[C@@H]1C[C@]2(NC(=O)NC2=O)c2cc(F)ccc2O1
not listed: [2] | [3] | [10]
inactive: all other assays above

C[C@@H]1C[C@H]2[C@@H]3C[C@H](F)C4=CC(=O)C=C[C@]4(C)[C@@]3(Cl)[C@@H](O)C[C@]2(C)[C@H]1C(=O)COC(=O)C(C)(C)C
not listed: [9] | [10]
inactive: all other assays above

C[C@H](NCCc1ccc(O)cc1)[C@H](O)c1ccc(O)cc1
not listed: [2]
inactive: all other assays above

CO/N=C(\C(=O)N[C@@H]1C(=O)N2C(C(=O)[O-])=C(C[n+]3ccc(N)n3CCO)CS[C@H]12)c1csc(N)n1
not listed: [2]
inactive: all other assays above

Nc1cc(Cl)c(NC2=NCCN2)c(Cl)c1
not listed: [2] | [6] | [10]
inactive: all other assays above

O=C(N[C@H](CO)[C@H](O)c1ccc([N+](=O)[O-])cc1)C(Cl)Cl
not listed: [2] | [4]
inactive: all other assays above

CC(C)(S)C(=O)N[C@@H](CS)C(=O)O
not listed: [2]
inactive: all other assays above

NCC(O)CC(=O)O (stereo not given)
not listed: [2] | [5] | [10]
inactive: all other assays above

CC1(C)C[C@@H]1C(=O)N/C(=C\CCCCSC[C@H](N)C(=O)O)C(=O)O
not listed: [2]
inactive: all other assays above

O=C(Cn1cnnn1)N[C@@H]1C(=O)N2C(C(=O)O)=C(CSc3nncs3)CS[C@H]12
not listed: [2]
inactive: all other assays above
